Assay results published in the supplement of paper PMC10849652.
About 7,900 targets were measured; listed, in parts, are those with a hit and a random draw of the rest. About 0.6% of all pairs of compound and target were hits.

Tests used:
Experiment in all cases: log2 fold change, soluble protein after heating vs DMSO (PISA); higher = thermal stabilisation; K562 cells, 10 uM, 30 min; active = over 0.2 and 3.5 SD of the protein, either way, in both replicates (recomputed)
[1] = compound: COC1=CC=C(C=C1)CN2C=CC3=C2C=C(C=C3)C(=O)NO
How it was run: (§1)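 Values are thermal stability changes relative to control samples and are taken from duplicates. They are stated as log2 fold changes. Before quantification by TMTpro 16plex LC-MS/MS with equalised channel sums, K562 cells at 2×10^6 cells/mL were treated with 10 μM compound for 30 min, heated in aliquots for 3 min across 48°C-58°C, pooled, extracted in PBS with 0.5% NP-40 at 4°C, and centrifuged at 21,000xg for 90 min to give the soluble supernatant.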

[2] = compound: CON(C)C(=O)N1N=C(c2cc(F)ccc2F)S[C@@]1(CCCN)c1ccccc1 [filanesib]
How it was run: as §1

[3] = compound: CO[C@H]1C[C@@H]2CC[C@@H](C)[C@@](O)(O2)C(=O)C(=O)N2CCCC[C@H]2C(=O)O[C@H]([C@H](C)C[C@@H]2CC[C@H](n3cnnn3)[C@H](OC)C2)CC(=O)[C@H](C)/C=C(\C)[C@@H](O)[C@@H](OC)C(=O)[C@H](C)C[C@H](C)/C=C/C=C/C=C/1C [zotarolimus]
How it was run: as §1

[4] = compound: COc1cc(C(=O)O)ccc1NC(=O)[C@@H]1N[C@@H](CC(C)(C)C)[C@](C#N)(c2ccc(Cl)cc2F)[C@H]1c1cccc(Cl)c1F [idasanutlin]
How it was run: as §1

[5] = compound: COc1cc(Nc2ncc3c(n2)-c2ccc(Cl)cc2C(c2c(F)cccc2OC)=NC3)ccc1C(=O)O [alisertib]
How it was run: as §1

[6] = compound: COc1cc2nc(-c3cc(F)ccc3O)nc(N[C@@H]3CNC[C@H]3C(C)(C)O)c2cc1OC
How it was run: as §1

[7] = compound: COc1cc2ncnc(Nc3ccc(F)c(Cl)c3)c2cc1OCCCN1CCOCC1 [gefitinib]
How it was run: as §1

[8] = compound: COc1cccc2cc(-c3nc([C@H]4CC[C@H](C(=O)O)CC4)n4ncnc(N)c34)[nH]c12
How it was run: as §1

[9] = compound: CS(=O)(=O)CCNCc1ccc(-c2ccc3ncnc(Nc4ccc(OCc5cccc(F)c5)c(Cl)c4)c3c2)o1 [lapatinib]
How it was run: as §1

[10] = compound: CS(=O)(=O)N1CCN(Cc2cc3nc(-c4cccc5[nH]ncc45)nc(N4CCOCC4)c3s2)CC1 [pictilisib]
How it was run: as §1

[11] = compound: CS(=O)(=O)c1ccc(-c2cnc(N)c(C(=O)Nc3ccccc3)n2)cc1
How it was run: as §1

[12] = compound: C[C@@H](Oc1cc(-c2cnn(C3CCNCC3)c2)cnc1N)c1c(Cl)ccc(F)c1Cl [crizotinib]
How it was run: as §1

[13] = compound: C[C@@H]1COCCN1C2=NC(=NC(=C2)C3(CC3)S(=O)(=O)C)C4=C5C=CNC5=CC=C4
How it was run: as §1

[14] = compound: C[C@H](C1=CC=C(C=C1)C(=O)NC2=C3C=CNC3=NC=C2)N
How it was run: as §1

[15] = compound: C[C@H](Nc1ncnc2nc[nH]c12)c1cc2cccc(Cl)c2c(=O)n1-c1ccccc1 [duvelisib]
How it was run: as §1

[16] = compound: Cc1cc(Nc2cc(CN3CCOCC3)c3nc(C)c(Cc4ccc(Cl)cc4F)n3n2)n[nH]1 [gandotinib]
How it was run: as §1

[17] = compound: Cc1cc(Nc2cc(N3CCN(C)CC3)nc(Sc3ccc(NC(=O)C4CC4)cc3)n2)n[nH]1 [tozasertib]
How it was run: as §1

[18] = compound: Cc1cc(SCc2sc(-c3ccc(C(F)(F)F)cc3)nc2C)ccc1OCC(=O)O
How it was run: as §1

[19] = compound: Cc1ccc(-n2nc(C(C)(C)C)cc2NC(=O)Nc2ccc(OCCN3CCOCC3)c3ccccc23)cc1 [doramapimod]
How it was run: as §1

[20] = compound: Cc1ccc(C(=O)N(CCCN)[C@@H](c2nc3cc(Cl)ccc3c(=O)n2Cc2ccccc2)C(C)C)cc1 [ispinesib]
How it was run: as §1

Measured: log2 fold change

PCNT (UniProt O95613)
inactive: [1] -0.228 | [2] 0.006 | [3] -0.001 | [4] 0.075 | [5] 0.02 | [6] 0.055 | [7] 0.085 | [8] 0.257 | [9] -0.174 | [10] 0.285 | [11] 0.119 | [12] 0.023 | [13] 0.09 | [14] 0.153 | [15] -0.003 | [16] 0.06 | [17] 0.032 | [18] -0.006 | [19] -0.023 | [20] -0.099

PPP2R5C isoform 5 (UniProt Q13362)
Chain of UniProt Q13362 (Q13362 whole entry, looked up): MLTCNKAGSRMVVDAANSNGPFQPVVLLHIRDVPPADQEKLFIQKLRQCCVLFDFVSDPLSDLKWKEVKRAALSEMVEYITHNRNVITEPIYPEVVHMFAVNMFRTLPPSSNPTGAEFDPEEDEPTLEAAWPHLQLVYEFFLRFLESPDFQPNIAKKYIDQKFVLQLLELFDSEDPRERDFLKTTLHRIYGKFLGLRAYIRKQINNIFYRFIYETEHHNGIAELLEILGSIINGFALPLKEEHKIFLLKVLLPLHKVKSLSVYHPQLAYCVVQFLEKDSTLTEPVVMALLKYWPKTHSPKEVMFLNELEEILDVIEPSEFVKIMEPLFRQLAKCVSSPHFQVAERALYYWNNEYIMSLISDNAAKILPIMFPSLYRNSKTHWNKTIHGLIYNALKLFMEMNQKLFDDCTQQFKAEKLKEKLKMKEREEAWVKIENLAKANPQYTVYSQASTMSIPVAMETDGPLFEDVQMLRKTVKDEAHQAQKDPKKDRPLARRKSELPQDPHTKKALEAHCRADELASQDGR
inactive: [1] 0.022 | [2] -0.126 | [3] 0.031 | [4] -0.137 | [5] -0.11 | [6] 0.082 | [7] -0.018 | [8] -0.012 | [9] 0 | [10] 0.111 | [11] -0.054 | [12] -0.071 | [13] 0.023 | [14] -0.05 | [15] 0.009 | [16] -0.024 | [17] -0.019 | [18] 0.069 | [19] -0.043 | [20] 0.007

PTP4A2 (UniProt Q12974)
Chain of UniProt Q12974 (Q12974 whole entry, looked up): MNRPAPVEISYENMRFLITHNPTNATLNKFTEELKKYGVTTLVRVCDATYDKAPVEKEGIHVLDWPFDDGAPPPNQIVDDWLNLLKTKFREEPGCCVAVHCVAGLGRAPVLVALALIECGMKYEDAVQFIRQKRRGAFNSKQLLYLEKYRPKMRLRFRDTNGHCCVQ
inactive: [1] 0.078 | [2] -0.062 | [3] -0.022 | [4] -0.079 | [5] -0.055 | [6] 0.033 | [7] -0.007 | [8] -0.11 | [9] -0.078 | [11] -0.001 | [12] 0.047 | [13] 0.026 | [14] -0.01 | [15] -0.057 | [17] 0.017 | [18] 0.05 | [19] -0.047 | [20] 0.154

PSMB4 (UniProt P28070)
Chain of UniProt P28070 (P28070 whole entry, looked up): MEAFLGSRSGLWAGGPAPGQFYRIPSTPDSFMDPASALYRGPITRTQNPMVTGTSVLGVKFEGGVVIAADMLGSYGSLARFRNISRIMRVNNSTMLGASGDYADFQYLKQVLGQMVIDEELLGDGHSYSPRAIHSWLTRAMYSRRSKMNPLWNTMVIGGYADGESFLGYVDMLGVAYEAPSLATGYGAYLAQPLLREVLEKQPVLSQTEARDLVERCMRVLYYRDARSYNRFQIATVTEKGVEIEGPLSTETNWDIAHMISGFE
inactive: [1] -0.033 | [2] 0.034 | [3] -0.011 | [4] -0.012 | [5] -0.031 | [6] -0.074 | [7] -0.038 | [8] 0.005 | [9] 0.03 | [10] -0.026 | [11] 0.014 | [12] 0.03 | [13] -0.09 | [14] 0.064 | [15] -0.04 | [16] 0.08 | [17] -0.002 | [18] -0.018 | [19] 0.021 | [20] 0.015

PRPF31 (UniProt Q8WWY3)
inactive: [1] 0.07 | [2] 0.006 | [3] -0.028 | [4] -0.053 | [5] 0.081 | [6] -0.393 | [7] 0.003 | [8] 0.024 | [9] 0.061 | [10] 0.139 | [11] 0.041 | [12] 0.013 | [13] 0.181 | [14] 0.137 | [15] 0.133 | [16] -0.044 | [17] 0.08 | [18] 0.159 | [19] 0.069 | [20] -0.029

PATL1 (UniProt Q86TB9)
Chain of UniProt Q86TB9 (Q86TB9 whole entry, looked up): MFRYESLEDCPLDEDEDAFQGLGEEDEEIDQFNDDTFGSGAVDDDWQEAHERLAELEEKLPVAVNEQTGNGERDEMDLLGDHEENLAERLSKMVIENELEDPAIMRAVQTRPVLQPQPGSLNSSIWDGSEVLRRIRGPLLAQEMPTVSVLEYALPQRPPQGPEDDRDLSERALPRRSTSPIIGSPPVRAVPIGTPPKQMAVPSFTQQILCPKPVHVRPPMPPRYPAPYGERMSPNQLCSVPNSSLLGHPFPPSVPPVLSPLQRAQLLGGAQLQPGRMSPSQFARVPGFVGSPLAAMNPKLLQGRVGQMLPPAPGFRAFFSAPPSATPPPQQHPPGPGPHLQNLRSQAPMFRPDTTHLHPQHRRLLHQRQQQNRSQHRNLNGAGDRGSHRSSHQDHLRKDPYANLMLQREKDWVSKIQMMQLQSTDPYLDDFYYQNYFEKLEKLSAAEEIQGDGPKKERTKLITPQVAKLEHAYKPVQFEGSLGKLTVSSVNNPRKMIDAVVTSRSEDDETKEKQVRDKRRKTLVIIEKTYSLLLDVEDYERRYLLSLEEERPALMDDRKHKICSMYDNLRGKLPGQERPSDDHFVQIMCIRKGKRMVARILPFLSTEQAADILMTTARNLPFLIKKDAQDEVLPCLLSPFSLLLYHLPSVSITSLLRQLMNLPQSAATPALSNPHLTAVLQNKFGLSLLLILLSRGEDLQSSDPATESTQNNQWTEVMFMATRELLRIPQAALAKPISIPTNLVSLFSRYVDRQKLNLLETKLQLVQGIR
inactive: [1] -0.015 | [2] -0.009 | [3] 0.076 | [4] 0.049 | [5] -0.035 | [6] -0.135 | [8] 0.069 | [9] 0.05 | [10] -0.115 | [11] -0.014 | [12] -0.201 | [13] -0.037 | [14] 0.122 | [15] -0.002 | [16] -0.139 | [17] -0.014 | [18] 0.039 | [19] 0.12
active: [20] -0.339

PTRHD1 (UniProt Q6GMV3)
Chain of UniProt Q6GMV3 (Q6GMV3 whole entry, looked up): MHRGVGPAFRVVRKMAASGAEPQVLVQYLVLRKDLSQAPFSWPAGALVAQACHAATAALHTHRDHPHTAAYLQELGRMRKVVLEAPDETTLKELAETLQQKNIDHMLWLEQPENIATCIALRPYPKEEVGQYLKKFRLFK
inactive: [1] -0.051 | [2] 0.065 | [3] -0.008 | [4] 0.042 | [5] -0.103 | [6] -0.025 | [7] 0.085 | [8] 0.068 | [9] -0.061 | [10] 0.02 | [11] 0.003 | [12] 0.006 | [13] 0.184 | [14] -0.097 | [15] 0.18 | [16] 0.08 | [17] 0.037 | [18] 0.022 | [19] -0.036 | [20] 0.225

PRKD3 (UniProt O94806)
Chain of UniProt O94806 (O94806 whole entry, looked up): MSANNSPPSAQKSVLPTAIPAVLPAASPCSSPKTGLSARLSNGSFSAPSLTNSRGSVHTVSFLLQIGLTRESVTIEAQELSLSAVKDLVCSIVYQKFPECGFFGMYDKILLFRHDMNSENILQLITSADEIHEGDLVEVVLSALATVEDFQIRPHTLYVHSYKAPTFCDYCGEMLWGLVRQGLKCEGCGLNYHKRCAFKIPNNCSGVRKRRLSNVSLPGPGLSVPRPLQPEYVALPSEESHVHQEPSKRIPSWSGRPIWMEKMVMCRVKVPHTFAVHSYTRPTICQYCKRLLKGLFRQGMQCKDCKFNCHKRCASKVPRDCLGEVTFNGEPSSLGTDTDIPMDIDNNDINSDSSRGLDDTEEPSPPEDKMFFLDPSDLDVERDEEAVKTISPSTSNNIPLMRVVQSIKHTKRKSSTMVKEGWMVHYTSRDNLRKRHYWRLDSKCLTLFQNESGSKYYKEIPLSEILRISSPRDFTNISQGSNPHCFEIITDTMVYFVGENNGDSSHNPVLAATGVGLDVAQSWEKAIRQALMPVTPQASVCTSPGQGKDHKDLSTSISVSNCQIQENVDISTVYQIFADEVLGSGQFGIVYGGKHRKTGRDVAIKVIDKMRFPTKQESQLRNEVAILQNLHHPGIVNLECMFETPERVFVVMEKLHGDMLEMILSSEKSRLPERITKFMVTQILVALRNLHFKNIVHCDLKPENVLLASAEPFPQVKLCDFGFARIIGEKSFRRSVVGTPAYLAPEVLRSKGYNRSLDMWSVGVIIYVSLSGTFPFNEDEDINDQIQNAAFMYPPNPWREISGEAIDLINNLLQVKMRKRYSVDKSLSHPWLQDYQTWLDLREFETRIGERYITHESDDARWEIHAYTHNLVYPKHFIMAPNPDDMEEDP
inactive: [1] -0.062 | [2] -0.002 | [3] 0.084 | [4] 0.171 | [5] -0.039 | [8] 0.149 | [10] 0.255 | [11] -0.132 | [12] -0.292 | [14] -0.189 | [15] 0.033 | [16] 0.092 | [18] 0.039 | [19] -0.088 | [20] -0.237

QRICH1 (UniProt Q2TAL8)
inactive: [1] 0.015 | [2] 0.004 | [3] -0.022 | [4] -0.072 | [5] 0.071 | [6] 0.08 | [7] 0.137 | [8] 0.032 | [9] 0.011 | [11] -0.01 | [12] -0.2 | [13] 0.07 | [14] 0.016 | [15] 0.143 | [17] 0.171 | [18] 0.014 | [19] -0.077 | [20] 0.006

PDE6D (UniProt O43924)
Chain of UniProt O43924 (O43924 whole entry, looked up): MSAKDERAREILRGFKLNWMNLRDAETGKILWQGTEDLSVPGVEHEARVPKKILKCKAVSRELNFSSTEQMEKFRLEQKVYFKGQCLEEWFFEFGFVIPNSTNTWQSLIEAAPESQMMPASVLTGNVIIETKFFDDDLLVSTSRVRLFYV
inactive: [1] -0.036 | [2] 0.101 | [3] -0.179 | [4] -0.092 | [5] -0.031 | [7] 0.076 | [8] 0.002 | [10] 0.078 | [11] -0.165 | [12] 0.001 | [13] 0.079 | [14] -0.148 | [15] 0.109 | [16] -0.202 | [17] -0.076 | [18] -0.098 | [19] 0.084

PRG4 (UniProt Q92954)
inactive: [1] 0.17 | [2] 0.081 | [4] 0.174 | [5] 0.01 | [7] 0.034 | [8] 0.229 | [10] -0.062 | [11] 0.08 | [12] -0.19 | [13] -0.014 | [14] 0.023 | [15] -0.145 | [16] 0.098 | [17] 0.167 | [18] 0.004 | [19] -0.229 | [20] -0.114
active: [3] -0.955

POLR2M (UniProt Q6EEV4)
Chain of UniProt Q6EEV4 (Q6EEV4 whole entry, looked up): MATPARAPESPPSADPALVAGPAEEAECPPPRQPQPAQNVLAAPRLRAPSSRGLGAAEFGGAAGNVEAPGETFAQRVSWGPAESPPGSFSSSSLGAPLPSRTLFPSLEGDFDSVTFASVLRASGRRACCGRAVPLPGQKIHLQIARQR
inactive: [1] -0.046 | [2] 0.076 | [3] 0.034 | [4] 0.046 | [5] -0.144 | [6] -0.063 | [7] 0.076 | [8] -0.033 | [9] -0.084 | [11] -0.03 | [12] -0.021 | [13] 0.16 | [14] -0.078 | [15] -0.024 | [17] -0.039 | [18] -0.061 | [19] -0.04

POGZ (UniProt Q7Z3K3)
inactive: [1] -0.066 | [2] -0.021 | [3] 0.008 | [4] 0.01 | [6] 0.095 | [9] -0.086 | [10] 0.082 | [11] 0.044 | [12] -0.019 | [13] 0.242 | [14] 0.01 | [15] -0.115 | [16] 0.143 | [17] 0.153 | [18] 0.142 | [19] 0.053 | [20] -0.221

PPP2R5B (UniProt Q15173)
Chain of UniProt Q15173 (Q15173 whole entry, looked up): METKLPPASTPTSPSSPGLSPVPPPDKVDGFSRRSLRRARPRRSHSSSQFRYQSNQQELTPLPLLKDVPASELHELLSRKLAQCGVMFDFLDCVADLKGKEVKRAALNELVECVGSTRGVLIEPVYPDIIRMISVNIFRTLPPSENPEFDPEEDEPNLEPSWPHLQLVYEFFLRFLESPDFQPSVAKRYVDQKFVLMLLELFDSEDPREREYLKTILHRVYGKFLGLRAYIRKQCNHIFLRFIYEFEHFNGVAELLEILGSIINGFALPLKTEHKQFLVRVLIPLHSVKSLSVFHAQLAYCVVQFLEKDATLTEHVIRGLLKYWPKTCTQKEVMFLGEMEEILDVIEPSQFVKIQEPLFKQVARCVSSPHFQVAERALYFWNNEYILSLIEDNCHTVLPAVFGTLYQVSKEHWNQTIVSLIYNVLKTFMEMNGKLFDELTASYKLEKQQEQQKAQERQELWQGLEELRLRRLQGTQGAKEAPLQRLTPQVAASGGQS
inactive: [4] -0.065 | [5] 0.088 | [6] 0.148 | [7] -0.079 | [8] -0.058 | [9] 0.051 | [10] 0.01 | [15] 0.16 | [16] -0.277 | [18] -0.002

PIAS4 (UniProt Q8N2W9)
Chain of UniProt Q8N2W9 (Q8N2W9 whole entry, looked up): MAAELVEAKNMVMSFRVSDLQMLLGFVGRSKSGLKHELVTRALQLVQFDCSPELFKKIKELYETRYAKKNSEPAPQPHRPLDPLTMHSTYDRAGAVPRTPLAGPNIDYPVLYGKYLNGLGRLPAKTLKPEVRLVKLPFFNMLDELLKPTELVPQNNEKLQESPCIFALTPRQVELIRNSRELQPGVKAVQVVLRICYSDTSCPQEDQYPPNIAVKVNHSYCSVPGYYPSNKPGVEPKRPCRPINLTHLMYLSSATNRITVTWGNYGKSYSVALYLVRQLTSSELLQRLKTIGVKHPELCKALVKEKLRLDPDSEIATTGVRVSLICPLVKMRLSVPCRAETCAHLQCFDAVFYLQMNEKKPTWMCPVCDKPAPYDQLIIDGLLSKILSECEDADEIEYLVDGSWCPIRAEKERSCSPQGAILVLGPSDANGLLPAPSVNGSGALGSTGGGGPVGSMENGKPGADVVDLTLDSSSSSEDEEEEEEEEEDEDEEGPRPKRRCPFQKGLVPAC
inactive: [1] 0.049 | [5] -0.566 | [6] 0.069 | [8] -0.167 | [9] -0.017 | [10] -0.257 | [12] -0.178 | [13] 0.047 | [15] 0.036 | [16] -0.013 | [17] -0.009 | [18] 0.021 | [19] 0.061 | [20] -0.278

PSD3 (UniProt Q9NYI0)
inactive: [1] -0.003 | [3] 0.074 | [4] 0.015 | [5] -0.003 | [6] 0.141 | [7] 0.036 | [8] 0.069 | [9] -0.07 | [12] 0.071 | [14] -0.047 | [19] -0.02 | [20] -0.075

PKM isoform 2 (UniProt P14618)
Chain of UniProt P14618 (P14618 whole entry, looked up): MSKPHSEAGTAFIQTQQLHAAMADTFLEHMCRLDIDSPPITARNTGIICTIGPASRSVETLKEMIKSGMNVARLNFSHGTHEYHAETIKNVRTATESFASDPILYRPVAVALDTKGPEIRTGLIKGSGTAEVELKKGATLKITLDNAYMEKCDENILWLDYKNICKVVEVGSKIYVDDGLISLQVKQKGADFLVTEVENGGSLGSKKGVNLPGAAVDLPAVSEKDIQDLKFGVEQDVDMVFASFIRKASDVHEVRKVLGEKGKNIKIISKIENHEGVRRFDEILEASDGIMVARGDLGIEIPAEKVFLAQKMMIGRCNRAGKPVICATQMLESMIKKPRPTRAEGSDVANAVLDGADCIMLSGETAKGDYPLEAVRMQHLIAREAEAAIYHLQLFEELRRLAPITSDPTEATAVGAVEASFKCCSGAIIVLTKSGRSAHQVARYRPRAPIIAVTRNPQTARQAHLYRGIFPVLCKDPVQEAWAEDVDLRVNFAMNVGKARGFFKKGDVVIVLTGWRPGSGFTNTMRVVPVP
inactive: [1] 0.141 | [2] 0.04 | [4] -0.049 | [5] -0.139 | [6] 0.141 | [7] -0.056 | [8] 0.059 | [9] -0.115 | [10] 0.109 | [11] -0.053 | [12] -0.033 | [13] -0.154 | [15] -0.001 | [16] 0.131 | [17] 0.056 | [18] 0.12 | [19] 0.029 | [20] 0.016

PSMC3 (UniProt E9PLG2)
inactive: [1] -0.612 | [2] 0.17 | [5] 0.071 | [8] 0.079 | [11] 0.206 | [12] 0.168 | [13] 0.101 | [15] 0.245 | [17] -0.288 | [18] -0.101 | [19] -0.058

PSMD8 (UniProt K7ERW6)
inactive: [1] -0.188 | [12] -0.021 | [17] -0.231 | [19] 0.066

PHLDB1 isoform 2 (UniProt Q86UU1)
inactive: [1] 0 | [3] 0.014 | [4] -0.033 | [5] -0.098 | [6] -0.069 | [7] 0.149 | [8] -0.032 | [9] -0.039 | [12] -0.307 | [13] 0.058 | [14] -0.043 | [16] -0.281 | [17] -0.126 | [18] 0.108 | [19] 0.032 | [20] -0.053
active: [10] -0.498 | [15] -0.759
